Source: PubChem BioAssay
MsrA act: activators of bovine methionine sulfoxide reductase A; purified bovine MsrA, absorbance read-out; activation, % at 10.6 µM; 0.3% of 360,000 active; in the data active means activation above about 7.5%;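 further: 0% = vehicle and 100% = reference activator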
MsrA inhibitor: inhibits bovine methionine sulfoxide reductase A; purified bovine MsrA, absorbance read-out; inhibition, % at 15.5 µM; 0.75% of 360,000 active; AID 651718;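 further: 0% = vehicle wells with enzyme and 100% = reference inhibitor wells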
NadD block: inhibitors of Staphylococcus aureus NadD; 0.78% of 360,000 active; inhibition, % at 20 µM; purified NadD enzyme, colorimetric absorbance read-out; in the data active means inhibition above about 26%
DSG3 Ab inh: blocks pemphigus antibody binding to human desmoglein-3; P32926; DSG3-coupled beads, scFv-anti-DSG3-GFP binding, flow cytometry; active compounds read low; binding (percent of control), % at 10 µM; 0.48% of 310,000 active; AID 588358;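 active means binding more than 3 SD below its plate's average and above zero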;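 further: hits lower antibody fragment binding to DSG3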
rCAG binder: r(CAG) repeat RNA binding. TO-PRO-1 dye displacement fluorescence. inhibition, % at 3 µM. 1.3% of 370,000 active. AID 651821;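 active means inhibition above the plate cutoff, the mean of all test compounds on that plate plus 3 SD, cut at about 35% in these data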;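 further: 0% = DMSO alone and 100% = 100 µM mitoxantrone as full dye displacement; higher means more dye released from RNA so lower well fluorescence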
DAGLB inhibitor: blocks human DAGLB lipase activity. 0.059% of 340,000 active. Q8NCG7. inhibition, % at 5.17 µM. HEK293T DAGLB membrane lysate, EnzChek fluorogenic substrate; in the data active means inhibition above about 34%;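 further: 0% = enzyme with vehicle and 100% = wells lacking enzyme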
Target sequence (Q8NCG7 whole entry, looked up): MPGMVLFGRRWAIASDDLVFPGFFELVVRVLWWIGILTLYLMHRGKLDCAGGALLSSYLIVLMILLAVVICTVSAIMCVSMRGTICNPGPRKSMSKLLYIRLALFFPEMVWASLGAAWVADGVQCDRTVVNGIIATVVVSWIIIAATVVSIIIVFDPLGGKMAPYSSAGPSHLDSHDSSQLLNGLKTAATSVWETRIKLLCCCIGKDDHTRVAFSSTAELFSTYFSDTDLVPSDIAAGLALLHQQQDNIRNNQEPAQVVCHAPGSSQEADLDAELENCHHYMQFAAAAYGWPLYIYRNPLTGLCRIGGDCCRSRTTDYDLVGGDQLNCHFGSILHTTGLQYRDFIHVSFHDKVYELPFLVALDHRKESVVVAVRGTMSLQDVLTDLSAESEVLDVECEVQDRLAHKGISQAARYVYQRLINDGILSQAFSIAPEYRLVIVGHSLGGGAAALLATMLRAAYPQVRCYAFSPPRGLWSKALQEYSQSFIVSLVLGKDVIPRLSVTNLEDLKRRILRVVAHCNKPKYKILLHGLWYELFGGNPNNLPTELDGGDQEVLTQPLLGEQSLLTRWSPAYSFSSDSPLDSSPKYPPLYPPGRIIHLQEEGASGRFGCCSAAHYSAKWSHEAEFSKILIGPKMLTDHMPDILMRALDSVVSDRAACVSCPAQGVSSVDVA
MsrA conf: confirmation of bovine MsrA inhibitors; AID 651822; purified bovine MsrA, absorbance read-out; 41% of 2,300 active; shares compounds with MsrA inhibitor; inhibition, % at 15.5 µM;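 further: coupled to thioredoxin reductase with NADPH and selenocystamine and DMSO as substrate; 0% = vehicle only and 100% = full effect of reference inhibitor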
Starred values were filed as active, the others as inactive. In the library only some 3.2% were active in any assay of this set; here they are far more common. Unless noted, no stated cut-off is given here; in the data, active means inhibition above about 4.5%; inactive means the rest.

Screening COc1cc2c(cc1OC)CN(c1ccc([N+](=O)[O-])cc1Cl)CC2 returned MsrA act -1.1, MsrA inhibitor 4.8*, NadD block -2.2, DSG3 Ab inh 112.0, rCAG binder 15.6, DAGLB inhibitor -1.4 and MsrA conf 1.1.
`CC(C)N1CCCCC(NC(=O)c2ccc(F)c(F)c2)C1=O` (stereo unspecified) gave rCAG binder -1.4.
Cn1c(N)c(C(=O)CSc2nnc(N)s2)c(=O)n(C)c1=O was read as MsrA act -8.2, MsrA inhibitor 1.1, NadD block -2.5, DSG3 Ab inh 96.0, rCAG binder 3.3 and DAGLB inhibitor -2.2.
For Fc1ccc(NCc2nnc(SCc3nnc(-c4ccccc4)o3)n2CC2CCCO2)cc1 (stereo unspecified) the results were MsrA act -1.5, MsrA inhibitor -0.2, NadD block 8.7, rCAG binder -8.7 and DAGLB inhibitor 1.2.
For Cc1cc(N/C=C/C(=O)c2cccc3ccccc23)no1 the results were MsrA act -4.4, MsrA inhibitor 4.7*, NadD block -0.7, DSG3 Ab inh 107.3, rCAG binder 2.1, DAGLB inhibitor -2.9 and MsrA conf 2.2.
Screening COc1ccc(/C=C/C(=O)Nc2ccc(C(N)=O)cc2)cc1OC returned MsrA act -4.7, MsrA inhibitor 5.0*, NadD block -2.7, DSG3 Ab inh 109.1, rCAG binder 2.7 and MsrA conf 5.0*.
For COc1ccc(NC(=O)CSc2nc3cccnc3n2C)cc1 the results were MsrA act -2.1, MsrA inhibitor 0.2, NadD block 3.4, DSG3 Ab inh 110.7, rCAG binder -0.5 and DAGLB inhibitor -1.2.
Screening Cc1cccc(NC(=S)NNc2cccc(Cl)c2)c1 returned MsrA act -4.0, MsrA inhibitor 1.0, NadD block 9.8, DSG3 Ab inh 110.9, rCAG binder 9.0 and DAGLB inhibitor -1.8.
`CCOC(=O)N/N=C\C=C\c1ccc2c(c1)OCO2` gave MsrA act -4.5, MsrA inhibitor 7.3*, NadD block 0.3, DSG3 Ab inh 85.5, rCAG binder -4.8, DAGLB inhibitor 2.0 and MsrA conf 4.7*.
For CCCCNC(=O)C1(C)CCCCN1C(=O)c1ccc2c(c1)C(C)(C)CCC2(C)C (stereo unspecified) the results were MsrA act -5.6, MsrA inhibitor -0.7, NadD block 1.3 and rCAG binder 0.7.
For Cc1cc(C)cc(N=Cc2ccc([N+](=O)[O-])s2)c1 the results were MsrA act 5.4, MsrA inhibitor 2.5, NadD block 0.3, DSG3 Ab inh 106.6, rCAG binder -1.0 and DAGLB inhibitor 1.9.
`COc1ccc(/C=N/NC(=O)c2ccc(COc3cccc4cccnc34)cc2)cc1OC` gave MsrA act -3.4, MsrA inhibitor 4.9*, NadD block 1.2, DSG3 Ab inh 5.2*, rCAG binder 6.2, DAGLB inhibitor 3.1 and MsrA conf 2.4.
For CC(C)(C)c1cc(-c2ccco2)c(C#N)c(SCC#N)n1 the results were MsrA act -0.4, MsrA inhibitor 9.2*, NadD block -4.2, DSG3 Ab inh 88.7, rCAG binder -1.2, DAGLB inhibitor -9.7 and MsrA conf 5.2*.
`CCSc1nc(C2CC2)cc(-c2ccco2)c1C#N` gave MsrA act -5.2, MsrA inhibitor -0.3, NadD block 20.5, DSG3 Ab inh 102.5, rCAG binder 8.4 and DAGLB inhibitor -2.3.
COc1cc(/C=N/NC(N)=O)cc([N+](=O)[O-])c1O was read as MsrA act -12.2, MsrA inhibitor 4.7*, NadD block 1.4, DSG3 Ab inh 91.6, rCAG binder 5.0, DAGLB inhibitor -0.3 and MsrA conf 2.7.
`Cn1c2c(c(=O)n(C)c1=O)C(C(F)(F)F)(C(F)(F)F)N=C(C1CCCCC1)N2` gave MsrA act 0.5, MsrA inhibitor 15.5*, NadD block -2.7, DSG3 Ab inh 96.1, rCAG binder -7.7, DAGLB inhibitor -5.2 and MsrA conf 11.7*.
Screening COC(=O)[C@]12C[C@H](CC(=O)N3CCCCC3)C(=O)N(CCc3ccc(OC)c(OC)c3)C1=C[C@H](C1CCCC1)O[C@@H]2C returned rCAG binder 0.1.
For COCCCNC(=O)CSc1nc2c(sc(=S)n2-c2cc(Cl)ccc2OC)c(=O)[nH]1 the results were MsrA act -14.2, MsrA inhibitor 5.8*, NadD block 1.7, DSG3 Ab inh 97.7, rCAG binder 21.3, DAGLB inhibitor 0.6 and MsrA conf 4.3.
O=c1/c(=C/c2ccco2)sc2n1CN(c1cccc(Br)c1)CN=2 was read as MsrA act 7.4, MsrA inhibitor 5.2*, NadD block 3.1, DSG3 Ab inh 90.7, rCAG binder 2.1, DAGLB inhibitor -2.1 and MsrA conf 2.3.
Screening COc1ccc(NC(=O)c2cc(-c3cc(F)ccc3OCC3CCCO3)n[nH]2)c(C)c1 (stereo unspecified) returned MsrA act -1.3, MsrA inhibitor -0.6, NadD block -4.5 and rCAG binder -0.2.
COc1cccc(-c2c(C(=O)N/N=C/c3ccco3)nnn2-c2nonc2N)c1 was read as MsrA act -6.2, MsrA inhibitor 4.9*, NadD block 3.5, DSG3 Ab inh 103.2, rCAG binder 0.8, DAGLB inhibitor -2.5 and MsrA conf 1.4.
Screening Cc1ccc(NC(=O)CN2C(=O)NC(C)(C3CC3)C2=O)c([N+](=O)[O-])c1 (stereo unspecified) returned MsrA act -3.5, MsrA inhibitor 9.4*, NadD block 0.2, rCAG binder 0.0, DAGLB inhibitor -2.4 and MsrA conf 6.0*.
`COCc1nnc(NC(=O)c2sc3ccccc3c2Cl)s1` gave MsrA act -3.7, MsrA inhibitor 5.0*, NadD block -4.8, rCAG binder 12.9, DAGLB inhibitor -0.1 and MsrA conf 3.0.
COC(=O)C1CN(Cc2cn(Cc3ccc(OC)cc3)nn2)CCS(=O)(=O)N1Cc1ccccc1 (stereo unspecified) was read as rCAG binder 2.9.
`O=C(/C=C/c1cccs1)c1ccc(N2CCOCC2)cc1` gave MsrA act -3.7, MsrA inhibitor 6.1*, NadD block 2.4, DSG3 Ab inh 95.3, rCAG binder 5.5, DAGLB inhibitor 1.1 and MsrA conf 2.2.
`COc1cc(/C=N/NC(=O)c2ccc(-n3cccc3)cc2)ccc1O` gave MsrA act -5.2, MsrA inhibitor 5.9*, NadD block 9.6, DSG3 Ab inh 94.0, rCAG binder 7.0, DAGLB inhibitor -1.6 and MsrA conf 4.8*.
For Cc1c(C(=O)N/N=C/c2ccc(N3CCOCC3)cc2)nc2ccccn12 the results were MsrA act -10.6, MsrA inhibitor 5.7*, NadD block -9.9, DSG3 Ab inh 103.2, rCAG binder -3.2, DAGLB inhibitor -1.9 and MsrA conf 5.8*.
CC(C)(CO)Nc1ccc([N+](=O)[O-])cc1[N+](=O)[O-] was read as MsrA act 3.2, MsrA inhibitor 5.3*, NadD block 2.8, DSG3 Ab inh 98.2, rCAG binder -1.1, DAGLB inhibitor -0.6 and MsrA conf 4.4.
